# Screening data from PubChem BioAssay.
# FMDV antiviral: antivirals against foot and mouth disease virus; Potency, µM (titrated, usually from 57.9 µM), inactives show at the top dose activity change, negative = inhibition, usual class: inhibitors; 410,000 compounds, 1.2% hits; FMDV antiviral cell-based qHTS; calls by dose curve; tested in HEK293T cells; also: read-out not given here; potency is read from the fitted curve at half-maximal effect; % is scaled to controls: 0 for no effect and ±100 for the full control effect; nearly all actives have a fitted effect of over 45% in size
# SARS PLP yeast: SARS-CoV PLP inhibition in yeast | S. cerevisiae expressing SARS-CoV PLpro, growth rescue | Potency, µM (doses to about 32.9 µM), for the others: at the top dose activity, positive = growth rescue, usual class: activators | 330,000 compounds, 0.19% hits | AID 485353; calls by dose curve; also: potency is read from the fitted curve at half-maximal effect; 0% is about no effect; nearly all actives have a fitted effect of over 55% in size
# MARV entry inh: blocks Marburg virus binding to or entry into cells. Marburg virus pseudotyped entry inhibition, cell reporter. Potency, µM (titrated, usually from 37.8 µM), without a hit: at the top dose activity change, negative = inhibition, hits mostly inhibitors. 300,000 compounds, 1.8% hits. AID 540276; calls by dose curve; tested in HEK293 cells; also: potency is read from the fitted curve at half-maximal effect; % is scaled to controls: 0 for no effect and ±100 for the full control effect
# LASV entry inh: Lassa virus entry inhibition. Lassa virus pseudotype entry inhibition, cell reporter. Potency, µM (highest dose often 37.9 µM), for inactives: at the top dose activity change, negative = inhibition, actives largely listed as inhibitors. 300,000 compounds, 1.2% hits; calls by dose curve; tested in HEK293 cells; also: potency is read from the fitted curve at half-maximal effect; % is scaled to controls: 0 for no effect and ±100 for the full control effect; nearly all actives have a fitted effect of over 50% in size
# HCV inhibitor: blocks hepatitis C virus | Huh7.5.1 HCVcc-Cre infection, luciferase reporter, 44 h | Potency, µM (titrated, usually from 41.8 µM), for inactives: top-dose activity change, negative = inhibition, most hits filed as inhibitors | 340,000 compounds, 3.4% hits | AID 651820; active = well fitted inhibition curve with a large enough effect; inconclusive = small, poorly fitted or top-dose-only effect, or another doubt; inactive = no such curve, though single readings can be large or run the other way; also: potency is read from the fitted curve at half-maximal effect; % is scaled to controls: 0 for no effect and ±100 for the full control effect
#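 Luciferase read-out (15 sec integration) after a 15 min room-temperature substrate step quantifies HCVcc-Cre infection. Cells, 1,000 per well, had compound added 4 h post-plating, then virus at ~0.5 moi, and were cultured 44 h.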
# HCMV inh: human cytomegalovirus inhibition; AID 1259415; activity change, negative = inhibition, % at 57.5 µM; 410,000 compounds, 4.5% hits; HFF cells, HCMV-luciferase reporter, 72 h; hits give low values; in the data active = activity change below about -60%; inconclusive = no clear call, values can overlap the other calls; inactive = above about -39%; also: % is scaled to controls: 0 for no effect and ±100 for the full control effect
#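 Two compound doses tested in HFFs infected with HCMV-luciferase, MOI 1 PFU/cell, 72 h at 37C. Lysate luminescence read with OneGlo; data normalized against buffer-only and 10uM Salinomycin inhibitor controls.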
# Active calls of the source: *; ? = inconclusive; . = not tested or not shown; + = active, no number; ! = not confirmed by another sample; [ ] = remark or other dose. Hits are enriched below; roughly 8% of the tested compounds scored in any of these assays.
SMILES,FMDV antiviral,SARS PLP yeast,MARV entry inh,LASV entry inh,HCV inhibitor,HCMV inh
CN(C)c1ccc(CC2C(=O)Nc3ccccc32)cc1 (stereo not drawn),50%,1%,25%[46.1 µM],-9%,5%,-63*
Cc1ccc(-c2nnc(Nc3cccc(O)c3)c3ccccc23)cc1S(=O)(=O)N1CCCCC1,-22%,.,.,?,.,-74*
COc1cc(CN2CCCC(C)C2)ccc1OCc1ccccc1 (stereo not drawn),12%,4%,?,23%,-11%,-20
CCOC(=O)C1C(=O)C=C(c2ccc(Br)cc2)CC1c1ccco1 (stereo not drawn),?,-19%,?,15µM*,-19%,19
COc1ccc(/C=N\NC(=O)c2ccccc2F)cc1COc1ccc(F)cc1F,-2%,19%,?,?,?,-80*
N=c1c(C(=O)NCc2ccccc2)cc2c(=O)n3ccccc3nc2n1Cc1ccco1,-28%,4%,11µM*,-27%,7.9µM*,26
CCc1ccccc1Nc1cc(C(=O)NC(C)c2ccccc2)c2ccccc2n1 (stereo not drawn),3%,.,?,?,.,6
CCn1c(NCc2ccco2)nc2c1c(=O)n(C)c(=O)n2C,-22%,4%,0%,17%,7%,24
O=C(COc1ccccc1[N+](=O)[O-])N1CCC(Cc2ccccc2)CC1,-26%,-7%,-26%[46.1 µM],-1%,7%,-21
Brc1ccc(Oc2ccc(Br)cc2Br)c(Br)c1,4%,-7%,-3%,.,-8%,49
Cc1ccc(S(=O)(=O)N2CCCCC2)cc1NC(=O)c1ccc2c(c1)OCO2,0%,8%,-26%,-10%,-5%,?
COc1ccc(NC(=O)[C@H](C)NC(=O)[C@@H]2Cc3ccccc3CN2C(=O)OC(C)(C)C)cc1,-7%,?,.,.,-14%,+
COc1cc(=O)n2c(c1C(=O)N(C)Cc1nonc1C)CCN(Cc1cc(C)ccc1C)CC2,-19%,.,.,.,.,.
COc1ccc(NC(=O)Cn2cc(S(=O)(=O)N3CCN(c4ccccc4F)CC3)c3ccccc3c2=O)cc1Cl,1%,.,?,22%[46.1 µM],.,23
Cc1nn(-c2ccccc2)c(C)c1/C=N/NC(=O)c1cc(-c2ccc(Br)s2)[nH]n1,-16%,4%,7.3µM*,6.5µM*,?,-28
O=C(Nc1cc(-c2nc3ccccc3o2)ccc1Cl)c1ccc(Br)o1,22%,.,.,20%[46.1 µM],.,85
C[C@@H]1CC[C@H]2C(=O)N(Cc3cccc([N+](=O)[O-])c3)C[C@@H](O)CN2[C@@H]1c1ccc(Br)cc1,.,.,-13%[14.2 µM],.,.,.
NS(=O)(=O)c1ccc(NC(=O)CN2CCN(Cc3ccccc3)CC2)cc1,-5%,1%,11%,-1%,20%,34
COc1cc(C2N(c3ccccc3)CCN2c2ccccc2)ccc1OC(C)=O,-12%,3%,13%[46.1 µM],14%,-11%,-63*
Cc1ccc(-c2csc3nnc(SCC(=O)Nc4nsc(-c5ccccc5)n4)n23)cc1,?,.,-4%,-5%,?,?
CCc1cccc(CC)c1NC(=O)c1cc(S(=O)(=O)N2CCc3ccccc32)cn1C,3%,.,.,0%[46.1 µM],.,-30
COC(=O)c1ccc2nc(C)cc(Nc3ccccc3C)c2c1,-18%,0%,.,.,?,22
O=C(NCCn1cc(SCc2cccc(F)c2)c2ccccc21)c1cccc(C(F)(F)F)c1,?,.,?,0%[46.1 µM],.,-92*
CCOC(=O)c1cnc2ccc(OC)cc2c1NCCc1ccc(OC)c(OC)c1,18µM*!,18%,?,?,5µM*,?
O=c1c2oc3ccccc3c2n(Cc2cccc(F)c2)c(=O)n1Cc1ccco1,?,.,.,18%[46.1 µM],.,-4
O=C(Nc1cccnc1)c1ccc(NC(=O)c2ccco2)cc1,-5%,3%,-12%[46.1 µM],0%,5%,-103*
